Records with an inconclusive call do not appear. The source made the active and inactive calls. The calls were made as follows, unless noted: active = hit-call score of the fitted dose curve at least 0.9, where 1 is the maximum; inactive = score below 0.9.
Legend:
[1] = target: Paired box protein Pax-6 (Homo sapiens) (UniProt P26367); test: ATG_Pax6_CIS: Attagene CIS-FACTORIAL HepG2 Assay for human Paired Box 6 (PAX6) (AID 2282956); settings: HepG2 CIS-FACTORIAL PAX6 reporter transcription, RNA readout; actives raise or lower the signal
Paired box protein Pax-6 (Homo sapiens), sequence (P26367 whole entry, looked up): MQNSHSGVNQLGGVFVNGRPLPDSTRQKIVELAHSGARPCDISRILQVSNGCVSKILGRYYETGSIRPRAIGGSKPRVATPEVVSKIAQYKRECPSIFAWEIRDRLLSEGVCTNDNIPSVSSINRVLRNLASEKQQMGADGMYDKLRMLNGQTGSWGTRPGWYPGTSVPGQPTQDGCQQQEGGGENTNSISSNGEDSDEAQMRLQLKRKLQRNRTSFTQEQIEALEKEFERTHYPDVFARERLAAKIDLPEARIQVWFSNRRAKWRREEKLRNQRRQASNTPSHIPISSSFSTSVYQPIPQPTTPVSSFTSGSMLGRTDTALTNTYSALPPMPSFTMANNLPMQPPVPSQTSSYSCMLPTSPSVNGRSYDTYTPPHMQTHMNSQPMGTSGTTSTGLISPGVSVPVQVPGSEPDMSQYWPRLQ
Procedure, shortened: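 Read-out is reporter transcript level, measured by RT-PCR with fluorescent primer extension and capillary electrophoresis after 24 h dosing of transfected HepG2 cells. Activity in either direction fitted relative to DMSO control.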

[2] = ATG_PXRE_CIS: Attagene CIS-FACTORIAL HepG2 Assay for human Pregnane X Receptor Element (PXRE) (AID 2282957); settings: HepG2 Attagene CIS-FACTORIAL PXRE reporter, mRNA; actives raise or lower the signal
Procedure, shortened: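 Using HepG2 transfected with multiple reporter transcription units, endogenous factor-driven transcription was scored as reporter mRNA after 24 h exposure.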

[3] = ATG_PPRE_CIS: Attagene CIS-FACTORIAL HepG2 Assay for human Peroxisome Proliferator-activated Response Element (PPRE) (AID 2282958); settings: HepG2 PPRE cis-element reporter, Attagene transcription factor profiling; actives raise or lower the signal
Procedure, shortened: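 Endogenous PPRE-driven transcription is measured in HepG2 cells carrying transfected multi-reporter constructs. Reporter transcripts are quantified by RT-PCR, HpaI digestion and capillary electrophoresis 24 h after dosing. DMSO baseline, bidirectional fit.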

[4] = ATG_RORE_CIS: Attagene CIS-FACTORIAL HepG2 Assay for human RAR-related Orphan Receptor Element (RORE) (AID 2282959); settings: HepG2 Attagene cis-factorial RORE reporter, mRNA; actives raise or lower the signal
Procedure, shortened: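 RORE reporter transcripts reflecting endogenous factor activity were read after 24 h compound exposure of transfected HepG2 cells, using reverse transcription, PCR, fluorescent labelling and capillary electrophoresis sizing. Gain or loss fitted against DMSO.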

[5] = ATG_Sox_CIS: Attagene CIS-FACTORIAL HepG2 Assay for human SRY-box transcription factor (SOX) (AID 2282960); settings: HepG2 Attagene cis-factorial SOX reporter, mRNA; actives raise or lower the signal
Procedure, shortened: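 Reporter transcripts, measured by RT-PCR and capillary electrophoresis of labelled fragments, report endogenous SOX transcription factor activity. Transiently transfected human HepG2 cells receive chemical for 24 h; changes in either direction are fitted relative to DMSO.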

[6] = ATG_SREBP_CIS: Attagene CIS-FACTORIAL HepG2 Assay for human Sterol Regulatory Element Binding (SREBP) (AID 2282962); settings: HepG2 Attagene cis-factorial SREBP reporter, mRNA; actives raise or lower the signal
Procedure, shortened: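 Endogenous SREBP activity read as cis-element-driven reporter transcript in transiently transfected HepG2, 24 h post-dosing; quantified via RT-PCR plus capillary electrophoresis of fluorescent fragments. Gain or loss of signal fitted relative to DMSO baseline.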

[7] = target: Signal transducer and activator of transcription 3 (Homo sapiens) (UniProt P40763); test: ATG_STAT3_CIS: Attagene CIS-FACTORIAL HepG2 Assay for human Signal Transducer and Activator of Transcription 3 (STAT3) (AID 2282963); settings: HepG2, Attagene cis-factorial STAT3 reporter transcription; actives raise or lower the signal
Signal transducer and activator of transcription 3 (Homo sapiens), sequence (P40763 whole entry, looked up): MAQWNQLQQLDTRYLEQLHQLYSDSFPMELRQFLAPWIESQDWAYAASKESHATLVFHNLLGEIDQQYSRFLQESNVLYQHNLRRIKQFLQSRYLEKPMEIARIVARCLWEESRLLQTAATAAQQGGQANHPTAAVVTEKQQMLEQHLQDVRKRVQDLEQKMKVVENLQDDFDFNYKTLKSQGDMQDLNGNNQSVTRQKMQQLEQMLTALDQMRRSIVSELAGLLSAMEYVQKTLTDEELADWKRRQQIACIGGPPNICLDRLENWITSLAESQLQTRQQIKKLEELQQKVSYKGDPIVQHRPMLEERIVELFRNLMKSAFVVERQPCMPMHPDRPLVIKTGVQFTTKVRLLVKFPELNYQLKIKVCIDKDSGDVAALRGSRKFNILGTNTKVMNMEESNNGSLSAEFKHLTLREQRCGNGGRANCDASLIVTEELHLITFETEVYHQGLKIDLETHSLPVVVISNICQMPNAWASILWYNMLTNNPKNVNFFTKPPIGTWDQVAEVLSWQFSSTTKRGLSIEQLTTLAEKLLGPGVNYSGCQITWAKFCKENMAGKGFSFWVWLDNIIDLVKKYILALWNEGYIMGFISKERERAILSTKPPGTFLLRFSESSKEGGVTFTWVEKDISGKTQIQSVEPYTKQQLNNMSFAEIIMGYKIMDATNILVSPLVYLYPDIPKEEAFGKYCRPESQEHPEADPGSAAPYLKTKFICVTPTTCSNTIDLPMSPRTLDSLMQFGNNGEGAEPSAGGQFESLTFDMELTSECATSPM
Procedure, shortened: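 Cis-factorial format: endogenous transcription factors in HepG2 drive transfected reporter units. After 24 h treatment, reporter RNA was reverse-transcribed, amplified, FAM-labelled and HpaI-digested before CE analysis; activity scored in both directions against DMSO.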

[8] = ATG_TA_CIS: Attagene CIS-FACTORIAL HepG2 Assay for human TA Basal Promoter (AID 2282964); settings: HepG2 Attagene CIS-factorial TA basal promoter reporter; actives raise or lower the signal
Procedure, shortened: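 Transient MRTU transfection of HepG2 preceded 24 h compound exposure. Reporter mRNA levels were then read by RT-PCR with capillary electrophoresis, and this background-control endpoint was fitted bidirectionally to DMSO.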

[9] = ATG_TCF_b_cat_CIS: Attagene CIS-FACTORIAL HepG2 Assay for human T-Cell-Factor with beta-catenin (TCF/b-cat) (AID 2282965); settings: HepG2 TCF/beta-catenin cis-reporter transcription, actives raise or lower the signal
Procedure, shortened: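 Endogenous transcription factor activity is captured through cis-promoter reporter constructs transiently introduced into human HepG2 liver cells. Induced reporter mRNA is measured after 24 h and fitted bidirectionally relative to DMSO.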

[10] = ATG_TAL_CIS: Attagene CIS-FACTORIAL HepG2 Assay for human TAL Basal Promoter (AID 2282966); settings: HepG2 Attagene cis-factorial TAL promoter reporter; actives raise or lower the signal;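 also: background control endpoint measuring basal TAL promoter reporter mRNA not a specific factor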
Procedure, shortened: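 After 24 hours of chemical exposure, transfected HepG2 cells yielded RNA that was converted to 6-FAM-labelled, HpaI-digested reporter fragments for capillary electrophoresis. Values derive from bidirectional fitting against DMSO controls.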

[11] = ATG_TGFb_CIS: Attagene CIS-FACTORIAL HepG2 Assay for human Transforming Growth Factor (TGF) (AID 2282967); settings: HepG2 Attagene CIS TGFb reporter, mRNA transcription; actives raise or lower the signal
Procedure, shortened: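 After a 24-hour incubation with compound, transfected HepG2 cells were lysed for RNA; reporter cDNA was amplified, fluorescently end-labeled and separated by CE. DMSO served as baseline for bidirectional fits.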

[12] = ATG_VDRE_CIS: Attagene CIS-FACTORIAL HepG2 Assay for human Vitamin D Receptor Element (VDRE) (AID 2282968); settings: HepG2 VDRE cis-reporter transcription, actives raise or lower the signal
Procedure, shortened: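 Measures endogenous factor activity through cis-element-driven reporter transcripts in transiently transfected HepG2. Cells are treated 24 h; reporter mRNA is quantified by RT-PCR and capillary electrophoresis; fitting is bidirectional.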

[13] = target: Estrogen receptor (Homo sapiens) (UniProt P03372); test: ATG_ERa_TRANS: Attagene TRANS-FACTORIAL HepG2 Assay for human Estrogen Receptor alpha (ERa) (AID 2282970; active = hit-call score of the fitted dose curve at least 0.9, where 1 is the maximum); settings: HepG2 Attagene TRANS ERa GAL4 reporter, mRNA
Estrogen receptor (Homo sapiens), sequence (P03372 whole entry, looked up, the tested form may be a part): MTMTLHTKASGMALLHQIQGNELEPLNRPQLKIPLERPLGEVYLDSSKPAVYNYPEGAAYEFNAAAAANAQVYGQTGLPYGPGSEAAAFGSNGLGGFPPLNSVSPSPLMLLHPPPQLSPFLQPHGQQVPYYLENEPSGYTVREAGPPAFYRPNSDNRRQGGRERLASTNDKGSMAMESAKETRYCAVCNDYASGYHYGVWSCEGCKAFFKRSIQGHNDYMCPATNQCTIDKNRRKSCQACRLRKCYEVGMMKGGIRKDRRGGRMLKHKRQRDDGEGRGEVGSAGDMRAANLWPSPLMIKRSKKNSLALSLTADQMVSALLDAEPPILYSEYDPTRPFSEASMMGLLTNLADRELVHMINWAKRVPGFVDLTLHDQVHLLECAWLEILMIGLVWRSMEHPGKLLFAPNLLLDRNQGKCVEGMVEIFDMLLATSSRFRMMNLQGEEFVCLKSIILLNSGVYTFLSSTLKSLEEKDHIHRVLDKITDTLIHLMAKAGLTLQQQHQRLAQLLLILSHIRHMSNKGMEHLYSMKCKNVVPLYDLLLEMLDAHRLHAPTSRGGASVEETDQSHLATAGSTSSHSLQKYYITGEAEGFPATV
Procedure, shortened: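 Liver-derived HepG2 cells expressing chimeric nuclear receptor-Gal4 proteins from transient transfection were exposed for 24 hours. Gain of reporter mRNA signal versus DMSO, read by capillary electrophoresis of FAM-labelled PCR products, was recorded.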

[14] = target: X-box-binding protein 1 (Homo sapiens) (UniProt P17861); test: ATG_Xbp1_CIS: Attagene CIS-FACTORIAL HepG2 Assay for human X-box Binding Protein 1 (XBP1) (AID 2282972); settings: HepG2 XBP1 cis-element reporter, Attagene multiplex; actives raise or lower the signal
X-box-binding protein 1 (Homo sapiens), sequence (P17861 whole entry, looked up): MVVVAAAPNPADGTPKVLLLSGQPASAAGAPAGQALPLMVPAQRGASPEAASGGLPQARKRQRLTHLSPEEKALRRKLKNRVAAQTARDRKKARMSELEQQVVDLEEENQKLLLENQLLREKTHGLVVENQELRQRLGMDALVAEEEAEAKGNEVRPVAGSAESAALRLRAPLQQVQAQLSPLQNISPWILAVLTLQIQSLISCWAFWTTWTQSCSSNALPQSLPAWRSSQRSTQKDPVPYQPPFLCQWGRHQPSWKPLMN
Procedure, shortened: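 Reporter transcripts were quantified by RT-PCR with fluorescent primer extension and capillary electrophoresis after 24 h chemical exposure. Cells: transiently transfected HepG2 carrying cis-regulated reporter constructs; data fitted bidirectionally relative to DMSO.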

[15] = ATG_M_19_TRANS: Attagene TRANS-FACTORIAL HepG2 Assay for M19 Transcription Factor (Internal Marker) (AID 2282974; active = hit-call score of the fitted dose curve at least 0.9, where 1 is the maximum); settings: HepG2 Attagene TRANS-FACTORIAL M19 internal marker reporter
Procedure, shortened: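 Background-control readout: after 24 h chemical exposure of transfected HepG2 carrying GAL4-driven reporter units, RNA was reverse-transcribed, amplified, fluorescently labeled and sized by capillary electrophoresis; gain-of-signal fit against DMSO.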

[16] = target: Estrogen-related receptor gamma (Homo sapiens) (UniProt P62508); test: ATG_ERRg_TRANS: Attagene TRANS-FACTORIAL HepG2 Assay for human Estrogen-Related Receptor gamma (ERRg) (AID 2282977; active = hit-call score of the fitted dose curve at least 0.9, where 1 is the maximum;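 also: hits increase reporter signal over DMSO so potencies reflect activators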); settings: HepG2 Attagene TRANS reporter, ERRg transactivation
Estrogen-related receptor gamma (Homo sapiens), sequence (P62508 whole entry, looked up, the tested form may be a part): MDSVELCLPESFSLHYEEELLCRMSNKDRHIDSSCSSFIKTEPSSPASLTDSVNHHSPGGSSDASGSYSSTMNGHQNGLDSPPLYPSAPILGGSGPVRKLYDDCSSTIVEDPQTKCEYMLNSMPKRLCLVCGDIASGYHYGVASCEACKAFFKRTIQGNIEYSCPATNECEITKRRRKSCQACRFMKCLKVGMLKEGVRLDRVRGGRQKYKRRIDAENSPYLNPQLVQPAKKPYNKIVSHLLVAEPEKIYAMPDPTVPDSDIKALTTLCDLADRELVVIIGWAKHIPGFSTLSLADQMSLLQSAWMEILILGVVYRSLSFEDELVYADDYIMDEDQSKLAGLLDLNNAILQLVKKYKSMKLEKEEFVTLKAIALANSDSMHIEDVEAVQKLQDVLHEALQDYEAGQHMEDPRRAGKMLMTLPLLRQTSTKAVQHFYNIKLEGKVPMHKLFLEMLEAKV
Procedure, shortened: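 Exogenous NR-Gal4 chimera activity was assessed in HepG2 cells bearing transfected GAL4-UAS reporters. After 24 h dosing, total RNA underwent RT-PCR, fluorescent primer extension and HpaI digestion before capillary electrophoresis, with gain of signal scored against DMSO.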

[17] = target: Nuclear receptor subfamily 1 group I member 3 (Homo sapiens) (UniProt Q14994); test: ATG_CAR_TRANS: Attagene TRANS-FACTORIAL HepG2 Assay for human Constitutive Androstane Receptor (CAR) (AID 2282969; active = hit-call score of the fitted dose curve at least 0.9, where 1 is the maximum;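 also: activators raise reporter mRNA above DMSO so AC50 marks induction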); settings: HepG2 Attagene TRANS-FACTORIAL CAR reporter
Nuclear receptor subfamily 1 group I member 3 (Homo sapiens), sequence (Q14994 whole entry, looked up, the tested form may be a part): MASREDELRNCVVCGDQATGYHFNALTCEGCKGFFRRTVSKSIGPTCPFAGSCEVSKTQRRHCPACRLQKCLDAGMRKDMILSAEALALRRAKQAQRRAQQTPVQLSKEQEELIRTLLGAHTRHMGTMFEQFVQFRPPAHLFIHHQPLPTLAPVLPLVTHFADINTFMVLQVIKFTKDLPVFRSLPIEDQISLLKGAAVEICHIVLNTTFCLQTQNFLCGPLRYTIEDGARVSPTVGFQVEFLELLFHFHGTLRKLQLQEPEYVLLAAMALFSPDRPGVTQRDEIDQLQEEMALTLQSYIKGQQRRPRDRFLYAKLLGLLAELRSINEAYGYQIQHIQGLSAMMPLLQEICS
Procedure, shortened: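 Signal is reporter mRNA induction relative to DMSO, measured 24 h after dosing by RT-PCR with fluorescent primer extension and capillary electrophoresis. Human HepG2 liver cells carried transiently transfected chimeric NR-Gal4/GAL4-UAS reporter constructs.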

[18] = target: Steroid hormone receptor ERR1 (Homo sapiens) (UniProt P11474); test: ATG_ERRa_TRANS: Attagene TRANS-FACTORIAL HepG2 Assay for human Estrogen-Related Receptor alpha (ERRa) (AID 2282971; active = hit-call score of the fitted dose curve at least 0.9, where 1 is the maximum); settings: HepG2 Attagene TRANS reporter, ERRa transactivation
Steroid hormone receptor ERR1 (Homo sapiens), sequence (P11474 whole entry, looked up, the tested form may be a part): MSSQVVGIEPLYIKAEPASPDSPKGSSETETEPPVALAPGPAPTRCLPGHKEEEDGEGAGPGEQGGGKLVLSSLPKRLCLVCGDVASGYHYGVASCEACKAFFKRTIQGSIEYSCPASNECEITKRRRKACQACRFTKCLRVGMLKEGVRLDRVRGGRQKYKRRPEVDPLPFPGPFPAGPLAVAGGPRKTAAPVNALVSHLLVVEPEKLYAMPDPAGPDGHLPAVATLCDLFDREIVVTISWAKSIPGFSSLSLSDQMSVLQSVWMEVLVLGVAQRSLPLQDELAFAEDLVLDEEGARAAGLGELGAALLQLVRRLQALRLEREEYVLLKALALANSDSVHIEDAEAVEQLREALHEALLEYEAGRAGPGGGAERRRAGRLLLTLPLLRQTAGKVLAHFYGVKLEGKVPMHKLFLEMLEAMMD
Procedure, shortened: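 Reporter transcript induction was quantified by RT-PCR and capillary electrophoresis of FAM-labelled, HpaI-cut products after 24 h treatment of HepG2 cells carrying transiently transfected GAL4-UAS reporter units and an exogenous ERRa-Gal4 fusion; activity scored as increase over DMSO.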

[19] = target: Transcription factor Sp1 (Homo sapiens) (UniProt P08047); test: ATG_Sp1_CIS: Attagene CIS-FACTORIAL HepG2 Assay for human Specificity Protein 1 (Sp1) (AID 2282961); settings: HepG2 Sp1 cis-reporter transcription, actives raise or lower the signal
Transcription factor Sp1 (Homo sapiens), sequence (P08047 whole entry, looked up): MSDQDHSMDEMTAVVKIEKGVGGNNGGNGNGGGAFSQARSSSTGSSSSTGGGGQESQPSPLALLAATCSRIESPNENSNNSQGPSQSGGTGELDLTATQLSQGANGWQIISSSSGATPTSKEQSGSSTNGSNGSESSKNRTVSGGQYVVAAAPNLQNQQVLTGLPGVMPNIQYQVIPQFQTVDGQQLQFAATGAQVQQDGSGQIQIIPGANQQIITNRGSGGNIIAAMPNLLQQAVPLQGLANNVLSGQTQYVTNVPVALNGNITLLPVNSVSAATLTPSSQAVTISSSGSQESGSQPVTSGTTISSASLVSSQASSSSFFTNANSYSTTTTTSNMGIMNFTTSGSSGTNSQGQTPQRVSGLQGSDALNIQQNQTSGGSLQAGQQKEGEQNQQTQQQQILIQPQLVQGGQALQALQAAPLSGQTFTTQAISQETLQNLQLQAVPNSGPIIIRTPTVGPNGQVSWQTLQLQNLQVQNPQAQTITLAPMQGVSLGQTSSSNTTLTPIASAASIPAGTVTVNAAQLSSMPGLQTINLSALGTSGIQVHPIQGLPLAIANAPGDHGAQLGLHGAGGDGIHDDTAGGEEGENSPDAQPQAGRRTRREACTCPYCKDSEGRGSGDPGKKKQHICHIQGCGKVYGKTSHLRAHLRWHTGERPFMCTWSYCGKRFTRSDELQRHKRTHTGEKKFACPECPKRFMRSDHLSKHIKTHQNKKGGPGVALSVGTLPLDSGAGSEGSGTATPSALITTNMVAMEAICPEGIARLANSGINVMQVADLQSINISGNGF
Procedure, shortened: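 Read-out is reporter transcript level, measured by RT-PCR and fluorescent capillary electrophoresis after 24 h chemical treatment. System: transiently transfected HepG2 cells reporting endogenous transcription factor activity; gain or loss fitted against DMSO baseline.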

[20] = ATG_GAL4_TRANS: Attagene TRANS-FACTORIAL HepG2 Assay for GAL4 (Internal Marker) (AID 2282976; active = hit-call score of the fitted dose curve at least 0.9, where 1 is the maximum); settings: HepG2 Attagene TRANS GAL4 internal marker reporter
Procedure, shortened: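 First, HepG2 cells were transfected with reporter units under GAL4-UAS control. Next, they were treated with chemical for 24 h. Finally, RNA was reverse-transcribed, PCR-amplified, FAM-labelled and resolved by capillary electrophoresis, with induction scored against DMSO.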

Measured: AC50

O=S1(=O)OC(c2ccc(O)cc2)(c2ccc(O)cc2)c2ccccc21
active: [2] 13.9 µM | [13] 23.2 µM
not listed: [17] | [18] | [19] | [20]
inactive: all other assays above

FC(F)(F)C(=NOCC1OCCO1)c1ccc(Cl)cc1
active: [2] 12.1 µM | [3] 130 µM
not listed: [16] | [18] | [19] | [20]
inactive: all other assays above

O=C1Nc2ccccc2C1(c1ccc(O)cc1)c1ccc(O)cc1
active: [1] 70.7 µM | [5] 63.9 µM | [6] 27.2 µM | [8] 61.7 µM | [9] 40.9 µM | [12] 17.8 µM | [14] 48.8 µM
inactive: [2] | [3] | [4] | [10] | [11]

CCCOCCOCCOCCO
not listed: [13] | [17] | [19] | [20]
inactive: all other assays above

O=S(=O)(O)c1ccc2cc(O)c(S(=O)(=O)O)cc2c1
active: [1] 151 µM | [9] 66.9 µM | [14] 172 µM
not listed: [8] | [13] | [16] | [17] | [18] | [20]
inactive: all other assays above

CC1=NN(c2cc(S(=O)(=O)O)ccc2Cl)C(=O)C1N=Nc1ccccc1 (stereo not given)
not listed: [8] | [9] | [13] | [16] | [17] | [18]
inactive: all other assays above

CCCCC/C=C\CCC=O
active: [2] 27.8 µM
not listed: [5] | [16] | [20]
inactive: all other assays above

Cc1cc(C)c(C)c(C)c1
not listed: [8] | [13]
inactive: all other assays above

COC(=O)/C=C\C(=O)O
active: [2] 30.7 µM
not listed: [7] | [12] | [13] | [15] | [16] | [17] | [18] | [20]
inactive: all other assays above

[Cl][Bi]([Cl])([c]1ccccc1)([c]1ccccc1)[c]1ccccc1
active: [1] 5.48 µM | [9] 5.75 µM | [13] 2.74 µM | [14] 6.04 µM
not listed: [5] | [16] | [18] | [20]
inactive: all other assays above

Cc1cc(C)c(C)cc1C
not listed: [5] | [16] | [17] | [18] | [20]
inactive: all other assays above

O=C1CCCCCN1SSN1CCCCCC1=O
active: [1] 156 µM | [19] 167 µM | [6] 161 µM | [14] 187 µM
not listed: [5] | [15] | [18] | [20]
inactive: all other assays above

CCCCCCCCCCCCCCCC[n+]1ccccc1
active: [3] 8.82 µM | [11] 45.8 µM | [12] 3.87 µM
not listed: [5] | [13] | [15] | [16] | [17] | [18] | [20]
inactive: all other assays above

From PubChem BioAssay (EPA / NIEHS)
